The record followed here is PubChem BioAssay (EPA / NIEHS).

As usually defined, the AC50 is the concentration giving half of the maximal activity seen.

Inconclusive results are not listed. Calls of active or inactive are those of the source. How the source made its calls, unless noted: active means hit-call score of the fitted dose curve at least 0.9, where 1 is the maximum; inactive means score below 0.9.

In assay [1] the target is Paired box protein Pax-6 (Homo sapiens) (UniProt P26367). In words: ATG_Pax6_CIS: Attagene CIS-FACTORIAL HepG2 Assay for human Paired Box 6 (PAX6) (AID 2282956). The note with it: HepG2 CIS-FACTORIAL PAX6 reporter transcription, RNA readout; actives raise or lower the signal. In outline: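 Fluorescent RT-PCR products separated by capillary electrophoresis report PAX6-linked promoter mRNA in HepG2 cells 24 h post-dose. Curves fitted bidirectionally, DMSO as negative control.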

Assay [2] can be described thus: ATG_PXRE_CIS: Attagene CIS-FACTORIAL HepG2 Assay for human Pregnane X Receptor Element (PXRE) (AID 2282957). The note with it: HepG2 Attagene CIS-FACTORIAL PXRE reporter, mRNA; actives raise or lower the signal. In outline: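 Reporter transcripts under endogenous PXR-responsive cis-regulation quantified from total RNA of transfected HepG2 cells 24 h post-dosing, via RT-PCR with fluorescent primer extension and capillary electrophoresis. Gain or loss of signal fitted against DMSO baseline.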

Assay [3] in a line: ATG_PPRE_CIS: Attagene CIS-FACTORIAL HepG2 Assay for human Peroxisome Proliferator-activated Response Element (PPRE) (AID 2282958). The note with it: HepG2 PPRE cis-element reporter, Attagene transcription factor profiling; actives raise or lower the signal. In outline: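 HepG2 cells transiently transfected with multiplexed cis-element reporter units measure endogenous transcription factor activity. After 24 h compound exposure, reporter mRNA is quantified by RT-PCR, 6-FAM labeling, HpaI digestion and capillary electrophoresis; bidirectional fits are made against DMSO baseline.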

Assay [4] is described as follows: ATG_RORE_CIS: Attagene CIS-FACTORIAL HepG2 Assay for human RAR-related Orphan Receptor Element (RORE) (AID 2282959). To be noted: HepG2 Attagene cis-factorial RORE reporter, mRNA; actives raise or lower the signal. In outline:
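HepG2 cells transiently transfected with multiple cis-element reporter transcription units, exposed to chemical for 24 h. Reporter mRNA quantified by RT-PCR, 6-FAM primer-extension labeling, HpaI digestion and capillary electrophoresis; bidirectional fit versus DMSO baseline.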

Assay [5] can be described thus: ATG_Sox_CIS: Attagene CIS-FACTORIAL HepG2 Assay for human SRY-box transcription factor (SOX) (AID 2282960). To be noted: HepG2 Attagene cis-factorial SOX reporter, mRNA; actives raise or lower the signal. In outline: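 HepG2 cells transiently transfected with cis-element-driven multiple reporter transcription units, dosed 24 h; reporter mRNA measured by RT-PCR, FAM labelling, HpaI digestion and capillary electrophoresis. Bidirectional fit versus DMSO baseline.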

Assay [6] has as its target Transcription factor Sp1 (Homo sapiens) (UniProt P08047). In words: ATG_Sp1_CIS: Attagene CIS-FACTORIAL HepG2 Assay for human Specificity Protein 1 (Sp1) (AID 2282961). The note with it: HepG2 Sp1 cis-reporter transcription, actives raise or lower the signal. An outline of the steps:
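HepG2 cells transiently transfected with multiple reporter transcription units driven by cis-regulatory elements; Sp1-responsive reporter mRNA measured 24 h after dosing by RT-PCR and capillary electrophoresis fluorescence, fitted bidirectionally against DMSO baseline.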

Assay [7] is described as follows: ATG_SREBP_CIS: Attagene CIS-FACTORIAL HepG2 Assay for human Sterol Regulatory Element Binding (SREBP) (AID 2282962). To be noted: HepG2 Attagene cis-factorial SREBP reporter, mRNA; actives raise or lower the signal. An outline of the steps: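 Endogenous factor activity is measured in HepG2 through multiplexed reporter units under cis-element control. Following a 24 h incubation, reporter transcripts are reverse-transcribed, PCR-amplified and sized by capillary electrophoresis; activity is fitted in both directions relative to DMSO.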

Assay [8] deals with Signal transducer and activator of transcription 3 (Homo sapiens) (UniProt P40763). As to the kind of experiment: ATG_STAT3_CIS: Attagene CIS-FACTORIAL HepG2 Assay for human Signal Transducer and Activator of Transcription 3 (STAT3) (AID 2282963). To be noted: HepG2, Attagene cis-factorial STAT3 reporter transcription; actives raise or lower the signal. An outline of the steps: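 Uses human liver HepG2 transiently carrying cis-regulated reporter transcription units. Following 24 h dosing, reporter mRNA induction was detected by RT-PCR and capillary electrophoresis, analysed bidirectionally versus DMSO.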

Assay [9] can be described thus: ATG_TA_CIS: Attagene CIS-FACTORIAL HepG2 Assay for human TA Basal Promoter (AID 2282964). To be noted: HepG2 Attagene CIS-factorial TA basal promoter reporter; actives raise or lower the signal. An outline of the steps: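 Cis-factorial format in HepG2: reporters report endogenous factors, not chimeric Gal4 fusions. After 24 h treatment, reporter transcripts were measured by RT-PCR-capillary electrophoresis fluorescence, analysed bidirectionally versus DMSO.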

A short description of assay [10]: ATG_TCF_b_cat_CIS: Attagene CIS-FACTORIAL HepG2 Assay for human T-Cell-Factor with beta-catenin (TCF/b-cat) (AID 2282965). To be noted: HepG2 TCF/beta-catenin cis-reporter transcription, actives raise or lower the signal. An outline of the steps:
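Using capillary electrophoresis as the read-out, labelled reporter cDNA fragments from transiently transfected HepG2 were sized and quantified. Exposure lasted 24 hours; activity in either direction was referenced to DMSO.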

Assay [11] is described as follows: ATG_TAL_CIS: Attagene CIS-FACTORIAL HepG2 Assay for human TAL Basal Promoter (AID 2282966).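 Further: background control endpoint measuring basal TAL promoter reporter mRNA not a specific factor.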 The note with it: HepG2 Attagene cis-factorial TAL promoter reporter; actives raise or lower the signal. An outline of the steps:
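Background-control endpoint: basal TAL promoter reporter transcripts in transiently transfected HepG2, measured 24 h after dosing. Read-out by RT-PCR with fluorescent primer extension and capillary electrophoresis; gain or loss of signal fitted relative to DMSO.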

Assay [12] can be described thus: ATG_TGFb_CIS: Attagene CIS-FACTORIAL HepG2 Assay for human Transforming Growth Factor (TGF) (AID 2282967). To be noted: HepG2 Attagene CIS TGFb reporter, mRNA transcription; actives raise or lower the signal. An outline of the steps:
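Multiplexed cis-reporter HepG2 system, 24 h treatment; mRNA induction read by fluorescence after RT-PCR and CE; DMSO negative control, bidirectional curve fitting.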

The nature of assay [13]: ATG_VDRE_CIS: Attagene CIS-FACTORIAL HepG2 Assay for human Vitamin D Receptor Element (VDRE) (AID 2282968). To be noted: HepG2 VDRE cis-reporter transcription, actives raise or lower the signal. In outline:
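Transfected HepG2 reporter cells, chemical treatment 24 h. RNA isolated, cDNA amplified with reporter-specific primers, products analysed by capillary electrophoresis. Endpoint fitted in both directions versus DMSO.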

The target of assay [14] is X-box-binding protein 1 (Homo sapiens) (UniProt P17861). In words: ATG_Xbp1_CIS: Attagene CIS-FACTORIAL HepG2 Assay for human X-box Binding Protein 1 (XBP1) (AID 2282972). To be noted: HepG2 XBP1 cis-element reporter, Attagene multiplex; actives raise or lower the signal. In outline: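 Multiplexed cis-reporter readout in transfected HepG2 liver cells. Exposure lasted 24 hours. Activity in either direction was fitted against DMSO as negative control and baseline.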

Assay [15] is described as follows: ATG_GAL4_TRANS: Attagene TRANS-FACTORIAL HepG2 Assay for GAL4 (Internal Marker) (AID 2282976; active means hit-call score of the fitted dose curve at least 0.9, where 1 is the maximum). The note with it: HepG2 Attagene TRANS GAL4 internal marker reporter. An outline of the steps: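 In transfected human HepG2 liver cells dosed 24 h, GAL4 reporter mRNA serves as a baseline marker. Detection by RT-PCR with fluorescent capillary electrophoresis, activity fitted upward relative to DMSO.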

The target of assay [16] is Estrogen-related receptor gamma (Homo sapiens) (UniProt P62508). As to the kind of experiment: ATG_ERRg_TRANS: Attagene TRANS-FACTORIAL HepG2 Assay for human Estrogen-Related Receptor gamma (ERRg) (AID 2282977; active means hit-call score of the fitted dose curve at least 0.9, where 1 is the maximum;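 further: hits increase reporter signal over DMSO so potencies reflect activators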). To be noted: HepG2 Attagene TRANS reporter, ERRg transactivation. An outline of the steps:
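Exogenous NR-Gal4 chimera activity was assessed in HepG2 cells bearing transfected GAL4-UAS reporters. After 24 h dosing, total RNA underwent RT-PCR, fluorescent primer extension and HpaI digestion before capillary electrophoresis, with gain of signal scored against DMSO.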

The target of assay [17] is Estrogen receptor (Homo sapiens) (UniProt P03372). As to the kind of experiment: ATG_ERa_TRANS: Attagene TRANS-FACTORIAL HepG2 Assay for human Estrogen Receptor alpha (ERa) (AID 2282970; active means hit-call score of the fitted dose curve at least 0.9, where 1 is the maximum). To be noted: HepG2 Attagene TRANS ERa GAL4 reporter, mRNA. An outline of the steps: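 Reporter transcripts were measured 24 h after dosing by RT-PCR with fluorescent primer extension and capillary electrophoresis. The system is transiently transfected HepG2 expressing exogenous NR-Gal4 chimeras driving GAL4-UAS reporters; DMSO is the baseline.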

Assay [18] addresses Nuclear receptor subfamily 1 group I member 3 (Homo sapiens) (UniProt Q14994). In words: ATG_CAR_TRANS: Attagene TRANS-FACTORIAL HepG2 Assay for human Constitutive Androstane Receptor (CAR) (AID 2282969; active means hit-call score of the fitted dose curve at least 0.9, where 1 is the maximum;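 further: activators raise reporter mRNA above DMSO so AC50 marks induction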). To be noted: HepG2 Attagene TRANS-FACTORIAL CAR reporter. In outline:
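Steps: transient transfection of HepG2 with multiple GAL4-UAS reporter units; 24 h compound incubation; RNA isolation, RT-PCR, 6-FAM primer extension, HpaI digest; capillary electrophoresis. Gain-of-signal relative to DMSO negative control.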

Assay [19] can be described thus: ATG_M_19_TRANS: Attagene TRANS-FACTORIAL HepG2 Assay for M19 Transcription Factor (Internal Marker) (AID 2282974; active means hit-call score of the fitted dose curve at least 0.9, where 1 is the maximum). The note with it: HepG2 Attagene TRANS-FACTORIAL M19 internal marker reporter. An outline of the steps:
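HepG2 cells transiently transfected with multiple GAL4-UAS reporter transcription units were exposed to chemicals for 24 h. Reporter mRNA was read by RT-PCR, 6-FAM primer extension, HpaI digestion and capillary electrophoresis; gain of signal fitted relative to DMSO.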

Chain of Transcription factor Sp1 (Homo sapiens) (P08047 whole entry, looked up): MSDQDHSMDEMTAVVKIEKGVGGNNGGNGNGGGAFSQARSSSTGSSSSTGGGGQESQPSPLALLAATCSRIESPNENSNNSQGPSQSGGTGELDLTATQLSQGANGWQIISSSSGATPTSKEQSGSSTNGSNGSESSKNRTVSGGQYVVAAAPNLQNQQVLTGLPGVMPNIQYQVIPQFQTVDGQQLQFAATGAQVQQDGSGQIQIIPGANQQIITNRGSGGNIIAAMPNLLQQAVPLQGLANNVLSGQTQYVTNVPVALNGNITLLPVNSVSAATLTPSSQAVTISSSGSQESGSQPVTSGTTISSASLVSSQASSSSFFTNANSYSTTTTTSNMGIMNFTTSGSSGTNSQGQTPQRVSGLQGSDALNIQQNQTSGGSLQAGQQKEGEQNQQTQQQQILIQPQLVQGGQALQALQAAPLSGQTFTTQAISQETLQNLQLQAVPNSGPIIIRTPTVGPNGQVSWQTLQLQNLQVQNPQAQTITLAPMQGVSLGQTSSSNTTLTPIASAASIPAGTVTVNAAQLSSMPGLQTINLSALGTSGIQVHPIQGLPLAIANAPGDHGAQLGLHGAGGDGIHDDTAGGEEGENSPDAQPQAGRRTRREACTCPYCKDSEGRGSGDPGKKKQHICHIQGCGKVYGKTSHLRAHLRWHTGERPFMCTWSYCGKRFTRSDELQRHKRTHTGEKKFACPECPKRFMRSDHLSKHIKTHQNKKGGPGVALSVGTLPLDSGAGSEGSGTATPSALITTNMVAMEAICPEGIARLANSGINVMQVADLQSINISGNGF
Chain of Estrogen receptor (Homo sapiens) (P03372 whole entry, looked up, the tested form may be a part): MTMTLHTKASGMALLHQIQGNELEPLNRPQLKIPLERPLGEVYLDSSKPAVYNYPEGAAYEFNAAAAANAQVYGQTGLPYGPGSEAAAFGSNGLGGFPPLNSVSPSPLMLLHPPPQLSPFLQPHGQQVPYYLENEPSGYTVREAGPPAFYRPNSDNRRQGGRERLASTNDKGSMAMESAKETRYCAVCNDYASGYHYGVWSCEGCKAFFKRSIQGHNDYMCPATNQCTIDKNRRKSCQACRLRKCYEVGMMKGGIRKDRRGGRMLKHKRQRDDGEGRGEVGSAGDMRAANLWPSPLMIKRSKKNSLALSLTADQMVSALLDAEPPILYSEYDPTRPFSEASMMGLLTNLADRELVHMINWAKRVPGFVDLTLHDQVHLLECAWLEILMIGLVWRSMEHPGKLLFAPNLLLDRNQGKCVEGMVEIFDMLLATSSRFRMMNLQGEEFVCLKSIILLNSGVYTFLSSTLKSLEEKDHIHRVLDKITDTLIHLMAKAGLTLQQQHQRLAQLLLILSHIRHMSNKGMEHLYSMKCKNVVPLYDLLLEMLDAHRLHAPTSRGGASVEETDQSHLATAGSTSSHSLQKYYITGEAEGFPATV
Chain of Paired box protein Pax-6 (Homo sapiens) (P26367 whole entry, looked up): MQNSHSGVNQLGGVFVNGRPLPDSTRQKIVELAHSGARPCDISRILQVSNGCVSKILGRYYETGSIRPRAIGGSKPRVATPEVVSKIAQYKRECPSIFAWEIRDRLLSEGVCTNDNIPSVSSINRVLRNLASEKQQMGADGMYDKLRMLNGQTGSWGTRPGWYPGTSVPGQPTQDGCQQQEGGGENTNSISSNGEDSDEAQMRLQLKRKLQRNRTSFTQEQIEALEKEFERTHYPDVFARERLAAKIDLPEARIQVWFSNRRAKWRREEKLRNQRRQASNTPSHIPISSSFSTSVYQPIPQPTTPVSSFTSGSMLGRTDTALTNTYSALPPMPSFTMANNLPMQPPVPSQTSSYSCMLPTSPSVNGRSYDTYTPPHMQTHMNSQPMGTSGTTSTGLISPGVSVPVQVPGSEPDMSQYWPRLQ
Chain of Nuclear receptor subfamily 1 group I member 3 (Homo sapiens) (Q14994 whole entry, looked up, the tested form may be a part): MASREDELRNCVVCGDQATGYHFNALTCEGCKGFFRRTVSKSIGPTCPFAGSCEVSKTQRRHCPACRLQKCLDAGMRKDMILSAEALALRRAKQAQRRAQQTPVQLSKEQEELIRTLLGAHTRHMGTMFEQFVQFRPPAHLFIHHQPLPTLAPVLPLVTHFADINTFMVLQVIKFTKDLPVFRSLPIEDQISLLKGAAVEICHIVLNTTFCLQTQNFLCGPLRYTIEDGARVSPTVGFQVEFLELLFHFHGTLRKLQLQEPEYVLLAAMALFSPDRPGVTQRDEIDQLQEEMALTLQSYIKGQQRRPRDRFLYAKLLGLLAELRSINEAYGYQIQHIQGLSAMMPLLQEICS
Chain of X-box-binding protein 1 (Homo sapiens) (P17861 whole entry, looked up): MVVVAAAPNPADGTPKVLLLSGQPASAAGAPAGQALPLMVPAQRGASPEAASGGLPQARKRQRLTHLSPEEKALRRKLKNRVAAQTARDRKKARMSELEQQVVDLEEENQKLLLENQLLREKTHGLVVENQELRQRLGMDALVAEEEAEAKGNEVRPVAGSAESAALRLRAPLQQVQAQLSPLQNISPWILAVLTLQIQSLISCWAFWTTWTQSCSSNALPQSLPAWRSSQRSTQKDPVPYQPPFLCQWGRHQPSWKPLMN
Chain of Signal transducer and activator of transcription 3 (Homo sapiens) (P40763 whole entry, looked up): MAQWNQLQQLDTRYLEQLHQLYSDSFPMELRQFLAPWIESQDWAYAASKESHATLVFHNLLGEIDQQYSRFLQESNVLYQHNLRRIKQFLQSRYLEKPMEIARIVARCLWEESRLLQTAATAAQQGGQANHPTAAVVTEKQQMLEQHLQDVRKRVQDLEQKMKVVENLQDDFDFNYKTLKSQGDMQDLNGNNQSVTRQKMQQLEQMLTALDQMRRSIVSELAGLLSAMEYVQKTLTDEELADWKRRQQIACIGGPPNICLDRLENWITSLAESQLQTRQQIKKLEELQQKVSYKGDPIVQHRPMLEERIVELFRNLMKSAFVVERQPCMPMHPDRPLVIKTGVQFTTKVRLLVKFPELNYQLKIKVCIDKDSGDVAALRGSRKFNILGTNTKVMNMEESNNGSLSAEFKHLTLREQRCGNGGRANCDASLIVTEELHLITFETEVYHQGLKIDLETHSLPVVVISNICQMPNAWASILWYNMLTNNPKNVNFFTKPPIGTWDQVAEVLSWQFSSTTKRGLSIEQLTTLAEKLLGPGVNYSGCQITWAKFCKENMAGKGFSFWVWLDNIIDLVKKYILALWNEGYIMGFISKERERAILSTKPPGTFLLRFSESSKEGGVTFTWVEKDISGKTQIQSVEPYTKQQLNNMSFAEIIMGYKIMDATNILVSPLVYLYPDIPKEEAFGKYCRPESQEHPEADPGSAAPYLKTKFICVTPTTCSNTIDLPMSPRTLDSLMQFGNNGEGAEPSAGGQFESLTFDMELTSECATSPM
Chain of Estrogen-related receptor gamma (Homo sapiens) (P62508 whole entry, looked up, the tested form may be a part): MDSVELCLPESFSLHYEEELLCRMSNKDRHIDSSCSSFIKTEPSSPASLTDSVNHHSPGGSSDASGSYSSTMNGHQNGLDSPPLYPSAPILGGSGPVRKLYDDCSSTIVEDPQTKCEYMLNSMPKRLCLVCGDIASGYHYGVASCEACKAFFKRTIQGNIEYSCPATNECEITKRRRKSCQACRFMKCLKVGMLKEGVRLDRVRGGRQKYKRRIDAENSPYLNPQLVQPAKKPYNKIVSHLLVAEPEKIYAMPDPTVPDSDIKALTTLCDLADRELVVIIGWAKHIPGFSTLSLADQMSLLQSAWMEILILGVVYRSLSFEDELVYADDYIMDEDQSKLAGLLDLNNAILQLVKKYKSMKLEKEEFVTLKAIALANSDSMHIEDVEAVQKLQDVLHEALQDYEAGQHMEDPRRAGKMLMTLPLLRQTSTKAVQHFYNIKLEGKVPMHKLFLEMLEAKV

For the compound `O=C(O)c1cccc(N(Cc2cccnc2)c2ccc(OC(F)F)c(OC(F)F)c2)c1`, the outcome in [1], in assay [4], in assay [5], in assay [6], in [7] and in assay [8] was inactive. Also, the compound was called inactive in assay [9], in assay [11], in [12], in assay [13], in [14] and in assay [15]. Besides, in assay [16], the outcome was inactive. Besides, the AC50 in assay [2] was 26.2 µM (active); in assay [3] it was 25.1 µM (active); in [10] it was 100 µM (active).

Consider `O=C(O)c1cccc(Oc2ccccc2)c1`, for which the compound was classed as inactive in assay [1], in assay [2], in assay [4], in assay [5], in assay [7] and in assay [8]. Moreover, the compound was called inactive in [9], in [10], in [11], in assay [12], in [13] and in [17]. In addition, the compound was classed as inactive in assay [14] and in [15]. For the same compound, the AC50 in assay [3] was 48.3 µM (active).

For the compound `Cc1ccc(N)cc1O`, the outcome in assay [1], in assay [2], in [3], in [4], in assay [5] and in assay [6] was inactive. In addition, the compound was classed as inactive in assay [7], in assay [8], in [9], in assay [10], in assay [11] and in assay [12]. Moreover, the compound was called inactive in assay [13], in assay [18], in assay [17] and in assay [14].

Regarding `CCn1nc(Cc2ccccc2)cc1C1CCN(C[C@H]2C[C@H](N(C)[C@@H](C(=O)O)C(C)C)C[C@@H]2c2cccc(F)c2)CC1`, the compound was called inactive in assay [1], in assay [2], in assay [3], in assay [4], in [5] and in assay [6]. For the same compound, the outcome in assay [8], in [9], in assay [11], in assay [12], in [13] and in [17] was inactive. In addition, the compound was classed as inactive in assay [14], in assay [19] and in assay [15]. The AC50 in assay [7] was 26.9 µM (active); in assay [10], 100 µM (active).

As for `Clc1nc(Cl)c(Cl)c(Cl)c1Cl`, the result in assay [1], in [2], in [3], in assay [4], in [5] and in [7] was inactive. Further, the call in [8], in [9], in [10], in assay [11], in assay [12] and in assay [13] was inactive. For the same compound, the call in assay [18], in assay [14], in assay [19], in assay [15] and in [16] was inactive.

On to `CC(C)CCO`, for which the call in assay [1], in [2], in assay [3], in assay [4], in [5] and in assay [6] was inactive. Moreover, the call in [7], in assay [8], in [9], in [10], in [11] and in assay [12] was inactive. Further, the compound was called inactive in assay [13], in assay [17], in [14], in assay [19] and in assay [15].

Regarding `CC(=O)c1ccc2c(c1)[C@H](NC(=O)c1ccc(F)cc1)[C@@H](O)C(C)(C)O2`, the outcome in [1], in assay [4], in assay [5], in [6], in assay [7] and in assay [8] was inactive. For the same compound, the result in assay [9], in [10], in assay [11], in assay [12], in assay [13] and in assay [18] was inactive. The outcome in assay [14] and in assay [15] was inactive. Moreover, the AC50 in assay [2] was 12.4 µM (active); in assay [3], 1.87 µM (active).
